# Source: PubChem
# CYP2C19 act: cytochrome P450 2C19 (human) activation; 96,000 tested, under 10 active; activation factor at 5 µM; AID 1025; P33261; recombinant CYP2C19, luciferin-H EGE luminescence; stronger effect = higher value; 0 = fully inhibited enzyme, 1 = untreated enzyme;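 active = activation factor of at least 2 at 5 µM in the primary screen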;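 also: 0 = wells with 2.5 mM tranylcypromine and 1 = vehicle-only wells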
# Target sequence (P33261 whole entry, looked up): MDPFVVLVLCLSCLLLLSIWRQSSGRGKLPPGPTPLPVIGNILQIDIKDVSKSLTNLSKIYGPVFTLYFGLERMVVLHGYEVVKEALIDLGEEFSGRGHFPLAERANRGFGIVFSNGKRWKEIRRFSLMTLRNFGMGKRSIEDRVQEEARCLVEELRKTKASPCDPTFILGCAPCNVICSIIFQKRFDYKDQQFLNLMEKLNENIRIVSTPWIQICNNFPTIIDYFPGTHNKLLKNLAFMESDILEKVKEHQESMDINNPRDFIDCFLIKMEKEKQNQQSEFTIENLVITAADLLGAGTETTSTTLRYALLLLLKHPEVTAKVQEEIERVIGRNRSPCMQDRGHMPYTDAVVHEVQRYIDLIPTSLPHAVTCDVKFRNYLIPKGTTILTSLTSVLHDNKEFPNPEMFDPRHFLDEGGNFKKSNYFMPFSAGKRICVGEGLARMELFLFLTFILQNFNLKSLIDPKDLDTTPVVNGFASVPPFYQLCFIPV
# CYP2C19 inh: inhibitors of human CYP2C19; CYP2C19 Supersomes, luciferin-H EGE luminescence, 30 min; inhibition, % at 5 µM; AID 778; 21% of 96,000 active;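 active = CYP2C19 inhibition above a set limit at 5 µM in the primary screen, cut at about 50% in these data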;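 also: plate controls were negative control wells for no effect and 2.5 mM tranylcypromine positive control for full effect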
# Measles CPE: protection of cells from measles virus; Measles virus-infected cells, CPE protection, absorbance; 1.5% of 140,000 active; AID 841; protection (pct of control), % at 4 µM; in the data active = protection mostly above about 24%, no sharp cut-off; inactive = mostly below about 26%
# CYP2C9 inhib: blocks human cytochrome P450 2C9; 20% of 96,000 active; CYP2C9 Supersomes, luciferin-H conversion, luminescence; inhibition, % at 5 µM; P11712;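 active = blocking of liver enzyme CYP2C9 beyond about 50% at 5 µM, limit read from the data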
# CYP2C9 activ: increases human cytochrome P450 2C9 activity; recombinant CYP2C9, luciferin-H conversion, luminescence; stronger effect = higher value; factor 1 = untreated enzyme, 0 = blocked; activation factor at 5 µM; 1.4% of 96,000 active;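 active = activation factor of 2 or more for CYP2C9 at a 5 µM dose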;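 also: 0 = sulfaphenazole-blocked wells and 1 = vehicle-only wells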
# * hit, by the source's call; / = no result given. Sampled rows, rich in hits. Any-hit rate of the full collection: about 22%.
SMILES,CYP2C19 act,CYP2C19 inh,Measles CPE,CYP2C9 inhib,CYP2C9 activ
Cc1ccc2nc3ccc(N4CCCCCCC4)nn3c(=O)c2c1,0.4,64.0*,16.9,70.0*,0.3
Cc1nnc(Oc2ccccc2F)c2ccccc12,0.8,23.3,2.9,-21.9,1.2
O=C(NNS(=O)(=O)c1ccc2ccccc2c1)NC1CCCCC1,/,/,51.9*,/,/
Cc1nc2ccccc2n1CC(O)Cn1c2ccccc2c2ccccc21 (centres undefined),0.2,75.4*,2.3,78.2*,0.2
O=C(COC(=O)Cc1ccc(-c2ccccc2)cc1)NCc1ccc(F)cc1,/,/,1.1,/,/
COc1ccc2cc(CN(CCc3ccccc3)Cc3nnnn3Cc3ccco3)c(=O)[nH]c2c1,0,95.8*,2.1,99.6*,0
Cc1ccc(S(=O)(=O)Nc2ccnc3ccccc23)cc1,0.8,20.5,0.9,-80.5,1.8
CCOC(=O)C1CCCc2c1[nH]c1c(C(N)=O)cccc21 (centres undefined),0.6,38.9,10.2,53.1*,0.5
COc1ccc(Br)cc1S(=O)(=O)N1CCCC1,/,/,22.6,/,/
CCC(=O)n1nc(NCc2ccccc2OC)nc1NCc1ccccc1OC,0.6,36.3,12.2,51.8*,0.5
Cc1ccc(S(=O)(=O)N2CCCCC2)cc1NC(=O)c1ccc2c(=O)n3c(nc2c1)CCCCC3,/,/,6.7,/,/
COc1ccc(S(=O)(=O)Cc2ccc(C(=O)NCc3ccco3)o2)cc1,0.9,7.6,4.8,-9.2,1.1
CC(C)(C)Nc1nc(SCc2ccccc2)nc(N2CCOCC2)n1,0.3,74.7*,12.8,96.6*,0
COc1cccc(N2CCN(C(=O)c3[nH]c(C)c(C(C)=O)c3C)CC2)c1,0.8,23.3,24.2,34.1,0.7
COc1ccccc1NC(=O)C(CC(C)C)NC(=O)C1CCCCC1 (centres undefined),0.5,50.8*,2.5,25.9,0.7
N#CC(=C1CCCC1)c1nc(-c2ccccc2O)cs1,0.3,71.5*,26.7,36.6,0.6
N#CC1(Cc2ccccc2)c2ccccc2C=CN1C(=O)c1ccccc1 (centres undefined),0.1,92.9*,10.1,71.7*,0.3
COc1ccc(C2Nc3ccccc3C(=O)N2Cc2ccccc2)cc1CSc1ccccn1 (centres undefined),0.9,7.0,12.4,22.8,0.8
COc1ccc(Cn2c(-c3ccc(C)cc3)c[n+]3ccccc23)cc1,/,/,4.8,/,/
CCCN1Cc2cccc(C(=O)N3CCN(c4ccccc4)CC3)c2C1=O,0.5,50.1*,10.8,28.9,0.7
CCC(C)(C)n1nnnc1C(C(C)C)N(Cc1ccco1)Cc1cc2cc3c(cc2[nH]c1=O)OCO3 (centres undefined),0.7,32.9,4.5,-1.4,1
CCOC(=O)c1oc2ccccc2c1CN1CCN(c2ccccc2)CC1,0.5,51.7*,25.7,48.1,0.5
O=S(=O)(c1ccccc1S(=O)(=O)N1CCCCC1)N1CCCCC1,0.9,10.7,2.9,6.5,0.9
CC1(C)Cc2c(C#N)c(SCC(=O)c3ccccc3)nc(N3CCOCC3)c2CO1,0.4,61.8*,15.9,91.7*,0.1
COc1ccc(CNC(=O)CSc2nnnn2-c2ccccc2)cc1,0.1,89.2*,11.5,72.8*,0.3
SMILES,CYP2C19 act,CYP2C19 inh,Measles CPE,CYP2C9 inhib,CYP2C9 activ
CC(C)(C)OC(=O)C(Cc1ccc(OC(C)(C)C)cc1)NC(=O)CNC(=O)OCc1ccccc1 (centres undefined),/,/,5.5,/,/
COc1ccc2c(c1)N(C(=O)CSc1n[nH]c(C)n1)C(C)(C)C=C2C,0.6,42.2,1.4,4.5,1
CCCOc1ccc(C(=O)NCC(c2ccco2)N(C)C)cc1 (centres undefined),/,/,5.4,/,/
CC1(C)Cc2c(sc3c2c(=N)n(Cc2ccco2)c(=O)n3CC(=O)Nc2cccc(Cl)c2)CO1,0.7,28.5,14.5,44.6,0.6
O=C(NC1CCN(Cc2ccccc2)CC1)C1CCN(S(=O)(=O)c2cccc3cccnc23)CC1,1.1,-13.8,/,-187.4,2.9*
Cc1cccc(NC(=O)CCN2C(=O)C3C4C=CC(C4)C3C2=O)c1 (centres undefined),0.1,85.4*,5.4,26.3,0.7
Cc1ccc(SCc2nc(-c3ccccn3)no2)cc1,0.1,85.5*,10.7,51.7*,0.5
Cc1ccccc1NC(=O)CN1C(=O)S/C(=C\c2cccn2-c2cccc(C(=O)O)c2)C1=O,0.9,6.4,37.6,75.1*,0.2
O=C1OC(c2ccccc2)=C/C1=C/N1CCOCC1,/,/,30.3,/,/
CC1(C)CC(=O)CC(C2(O)C(=O)N(Cc3ccccc3)c3ccccc32)O1 (centres undefined),0.8,17.4,16.2,1.4,1
